From PubChem BioAssay (Tox21)
Records with an inconclusive call do not appear. The source made the active and inactive calls. The call rests on the fitted dose curve; in most records, active means well fitted activation curve with a large enough effect in the repeat runs; inconclusive means weak or mixed curves; inactive means no such curve, though single readings can be large or run the other way.

molecular target: Aryl hydrocarbon receptor (Homo sapiens) (UniProt P35869); test: qHTS assay to identify small molecule that activate the aryl hydrocarbon receptor (AhR) signaling pathway (AID 743085); details: HepG2 AhR-luc (HG2L7.5c1), luciferase, 24 h; series mostly up to 70.3 µM; activation: at the top concentration; further: nearly all actives have a fitted effect of over 15% in size;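 on activation: HG2L7.5c1 human HepG2 liver cells with stably integrated DRE-driven firefly reporter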
In short: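 HepG2 cells (HG2L7.5c1) stably carrying a firefly luciferase reporter driven by 20 dioxin responsive elements were exposed to compound for 24 h at 37C after a 5 h settling period; luminescence rise (ONE-Glo) indicated activation.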
On the % scale 0 is the no-effect control and ±100 the full control effect; potency means the concentration at half of the fitted maximal effect.

Aryl hydrocarbon receptor (Homo sapiens), sequence (P35869 whole entry, looked up): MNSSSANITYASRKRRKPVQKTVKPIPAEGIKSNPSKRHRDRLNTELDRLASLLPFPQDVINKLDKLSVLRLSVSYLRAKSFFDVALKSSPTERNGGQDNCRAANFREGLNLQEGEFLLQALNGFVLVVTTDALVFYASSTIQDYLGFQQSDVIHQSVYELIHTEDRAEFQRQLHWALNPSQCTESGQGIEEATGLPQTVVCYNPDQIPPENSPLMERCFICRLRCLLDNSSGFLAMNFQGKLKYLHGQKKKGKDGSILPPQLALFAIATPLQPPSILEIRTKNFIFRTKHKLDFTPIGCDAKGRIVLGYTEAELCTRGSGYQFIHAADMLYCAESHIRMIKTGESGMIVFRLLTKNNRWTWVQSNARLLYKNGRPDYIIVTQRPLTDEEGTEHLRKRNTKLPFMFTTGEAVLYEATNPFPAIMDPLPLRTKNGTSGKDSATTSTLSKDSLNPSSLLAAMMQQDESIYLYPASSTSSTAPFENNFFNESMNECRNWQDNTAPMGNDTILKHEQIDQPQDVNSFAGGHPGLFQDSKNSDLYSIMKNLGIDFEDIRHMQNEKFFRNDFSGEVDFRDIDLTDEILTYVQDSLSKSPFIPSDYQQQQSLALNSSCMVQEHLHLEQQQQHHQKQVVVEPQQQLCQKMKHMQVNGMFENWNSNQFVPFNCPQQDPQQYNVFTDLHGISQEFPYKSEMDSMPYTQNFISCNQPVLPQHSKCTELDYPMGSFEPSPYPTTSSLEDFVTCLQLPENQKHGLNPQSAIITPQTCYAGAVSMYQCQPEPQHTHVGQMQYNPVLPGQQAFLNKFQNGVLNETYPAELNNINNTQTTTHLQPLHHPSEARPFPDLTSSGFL

SMILES	Potency	activation
CC(C)(S)C(=O)N[C@@H](CS)C(=O)O	inactive	–
C[S+](C)CCC(N)C(=O)O (stereo unspecified)	–	-1.03% (inactive)
CC(C)(C)c1ccc2c(S(=O)(=O)O)c(C(C)(C)C)ccc2c1	inactive	–
CC(=O)NC[C@H]1CN(c2ccc(N3CCOCC3)c(F)c2)C(=O)O1	–	-0.0046% (inactive)
CC(=O)O[C@H]1C[C@@H]2CC[C@@H]3[C@H](CC[C@@]4(C)[C@H]3C[C@H]([N+]3(C)CCCCC3)[C@@H]4OC(C)=O)[C@@]2(C)C[C@@H]1[N+]1(C)CCCCC1	–	-0.6% (inactive)
N#Cc1c(N(CC(=O)O)CC(=O)O)sc(C(=O)O)c1CC(=O)O	–	0.795% (inactive)
CC[C@H]1OC(=O)C[C@@H](O)[C@H](C)[C@@H](O[C@@H]2O[C@H](C)[C@@H](O[C@H]3C[C@@](C)(O)[C@@H](O)[C@H](C)O3)[C@H](N(C)C)[C@H]2O)[C@@H](CC=O)C[C@@H](C)C(=O)/C=C/C(C)=C/[C@@H]1CO[C@@H]1O[C@H](C)[C@@H](O)[C@@H](OC)[C@H]1OC	inactive	–
COC1=C(OC)C(=O)C(C/C=C(\C)CC/C=C(\C)CC/C=C(\C)CC/C=C(\C)CC/C=C(\C)CC/C=C(\C)CC/C=C(\C)CC/C=C(\C)CC/C=C(\C)CCC=C(C)C)=C(C)C1=O	inactive	–
CCC[C@@H]1C[C@@H](C(=O)N[C@@H]([C@H]2O[C@H](SC)[C@H](OP(=O)(O)O)[C@@H](O)[C@H]2O)[C@H](C)Cl)N(C)C1	inactive	–
CC1=C(/C=C/C(C)=C/C=C/C(C)=C/C=C/C=C(C)/C=C/C=C(C)/C=C/C2=C(C)CCCC2(C)C)C(C)(C)CCC1	–	1.1% (inactive)
C[N+](C)(C)CCOP(=O)(O)OP(=O)([O-])OC[C@H]1O[C@@H](n2ccc(N)nc2=O)[C@H](O)[C@@H]1O	inactive	–
NC(=O)C1c2ccccc2CCc2ccccc21	–	-0.984% (inactive)
CO/N=C(\C(=O)N[C@@H]1C(=O)N2C(C(=O)[O-])=C(C[n+]3ccc(N)n3CCO)CS[C@H]12)c1csc(N)n1	–	-1.59% (inactive)
CC(=O)OCC1=C(C(=O)O)N2C(=O)[C@@H](NC(=O)Cc3ccccc3)[C@H]2SC1	–	3.74% (inactive)
CS(=O)(=O)c1ccc([C@@H](O)[C@@H](COC(=O)CN)NC(=O)C(Cl)Cl)cc1	–	0.157% (inactive)
Cc1cccc(C)c1NC(=O)C1CCCCN1C (stereo unspecified)	–	1.85% (inactive)
CC(=NCc1ccccc1)c1ccccc1O	–	2.23% (inactive)
CSCC[C@H](NC(=O)[C@H](Cc1ccc(OS(=O)(=O)O)cc1)NC(=O)[C@@H](N)CC(=O)O)C(=O)NCC(=O)N[C@@H](Cc1c[nH]c2ccccc12)C(=O)N[C@@H](CCSC)C(=O)N[C@@H](CC(=O)O)C(=O)N[C@@H](Cc1ccccc1)C(N)=O	inactive	–

SMILES	Potency	activation
O=C[C@H](O)[C@@H](O)[C@@H](O)[C@H](O)CO	–	-0.0775% (inactive)
COC(=O)[C@H]1[C@H]2C[C@H]3c4[nH]c5ccccc5c4CCN3C[C@H]2CC[C@@H]1O	18.8 µM (active)	–
CCOC(=O)[C@H](CCc1ccccc1)N[C@@H](C)C(=O)N1[C@H](C(=O)O)C[C@H]2CCCC[C@@H]21	inactive	–
CC(C)CCC[C@@H](C)[C@H]1CC[C@H]2[C@@H]3CC=C4C[C@@H](O)CC[C@]4(C)[C@H]3CC[C@]12C	–	-0.647% (inactive)
C=CC[N@@+]12CC[C@@]34c5ccccc5N5/C=C6/[C@H]7C[C@H]8[C@@]9(CC[N@@+]8(CC=C)C/C7=C/CO)c7ccccc7N(/C=C(/[C@@H](C[C@@H]31)/C(=C\CO)C2)[C@H]54)[C@@H]69	–	-0.125% [at 32.5 µM] (inactive)
CC(=O)Oc1cc(C(F)(F)F)ccc1C(=O)O	–	3.52% [at 32.5 µM] (inactive)
O=c1[nH]c(=O)n([C@H]2C[C@H](O)[C@@H](CO)O2)cc1/C=C/Br	–	4.07% (inactive)
CC(C)=CCC/C(C)=C/CC/C(C)=C/CC/C=C(\C)CC/C=C(\C)CCC=C(C)C	inactive	–
Cc1cc(-c2ccc(N=Nc3ccc4c(S(=O)(=O)O)cc(S(=O)(=O)O)c(N)c4c3O)c(C)c2)ccc1N=Nc1ccc2c(S(=O)(=O)O)cc(S(=O)(=O)O)c(N)c2c1O	inactive	–
O=C1CCC(c2ccc(-n3ccnc3)cc2)=NN1	5.96 µM (active)	–
C=CC1=C(C(=O)O)N2C(=O)[C@@H](NC(=O)/C(=N\O)c3csc(N)n3)[C@H]2SC1 (stereo in doubt)	inactive	–
CCCCC[C@H](O)/C=C/[C@@H]1[C@@H](C/C=C\CCCC(=O)O)[C@@H](O)C[C@H]1O	inactive	–
COc1ccc(/C=N/NC(=O)c2ccncc2)c(C(=O)O)c1OC	11.9 µM (active)	–
O=P(O)(O)OP(=O)(O)OP(=O)(O)O	–	0.106% (inactive)
C[S+](CC[C@H](N)C(=O)O)C[C@H]1O[C@@H](n2cnc3c(N)ncnc32)[C@H](O)[C@@H]1O (stereo partly specified)	–	2.83% (inactive)
CCN(CC)CCOC[C@H]1O[C@@H](O)[C@H](OCCN(CC)CC)[C@@H](O)[C@@H]1O	–	-0.225% (inactive)
CC(C)C[C@H](NC(=O)[C@@H](COC(C)(C)C)NC(=O)[C@H](Cc1ccc(O)cc1)NC(=O)[C@H](CO)NC(=O)[C@H](Cc1c[nH]c2ccccc12)NC(=O)[C@H](Cc1cnc[nH]1)NC(=O)[C@@H]1CCC(=O)N1)C(=O)N[C@@H](CCCN=C(N)N)C(=O)N1CCC[C@H]1C(=O)NNC(N)=O	inactive	–
CC/C(=C(/CC)c1ccc(OP(=O)(O)O)cc1)c1ccc(OP(=O)(O)O)cc1	–	-2.08% (inactive)
